Laboratory results as given in ChEMBL document CHEMBL3988442, “University of Dundee, Small-Polar-MMV Screening Library” (2021).
For some assays here: Entries with a potency or affinity are not part of this list.

Tests used:
Parameters in all cases: scale not given: direction of the effect not stated beside the values
[1] = target: Protein translocase subunit SecA (Escherichia coli (strain K12)) (UniProt P10408); assay: Assay to Identify E. coli SecA ATPase Inhibitors; format: functional; settings: 30 µM
Protein translocase subunit SecA (Escherichia coli (strain K12)), sequence (P10408 whole entry): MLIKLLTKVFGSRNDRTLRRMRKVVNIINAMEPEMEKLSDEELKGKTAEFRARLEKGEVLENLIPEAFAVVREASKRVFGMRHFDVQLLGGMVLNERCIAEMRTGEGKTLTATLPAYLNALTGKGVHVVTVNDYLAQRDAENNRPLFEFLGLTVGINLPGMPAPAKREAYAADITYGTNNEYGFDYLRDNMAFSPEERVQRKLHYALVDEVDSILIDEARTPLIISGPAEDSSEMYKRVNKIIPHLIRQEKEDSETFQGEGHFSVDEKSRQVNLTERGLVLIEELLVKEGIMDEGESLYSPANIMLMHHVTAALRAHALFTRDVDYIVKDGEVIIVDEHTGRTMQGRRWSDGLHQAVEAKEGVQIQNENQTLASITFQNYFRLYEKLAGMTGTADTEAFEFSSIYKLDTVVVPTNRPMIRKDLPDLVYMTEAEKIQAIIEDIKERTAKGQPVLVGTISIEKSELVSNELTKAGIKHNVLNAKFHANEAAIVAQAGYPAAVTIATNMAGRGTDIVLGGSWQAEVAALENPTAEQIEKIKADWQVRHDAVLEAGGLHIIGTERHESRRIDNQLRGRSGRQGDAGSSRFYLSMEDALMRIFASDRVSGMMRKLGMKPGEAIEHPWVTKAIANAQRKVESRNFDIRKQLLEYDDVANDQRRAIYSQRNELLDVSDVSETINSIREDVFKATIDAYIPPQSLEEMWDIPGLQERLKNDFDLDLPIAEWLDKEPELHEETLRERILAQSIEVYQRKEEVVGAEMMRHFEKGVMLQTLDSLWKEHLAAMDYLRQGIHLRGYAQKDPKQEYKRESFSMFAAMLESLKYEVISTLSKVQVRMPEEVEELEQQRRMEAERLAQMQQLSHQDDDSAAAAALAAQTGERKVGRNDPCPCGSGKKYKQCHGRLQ

[2] = target: T1, Ubiquitin-activating enzyme e1, putative (Leishmania donovani (strain BPK282A1)) (UniProt E9BSI1); assay: Leishmania donovani Ubiquitin Activating Enzyme (LdE1); format: functional; settings: 30 µM
T1 sequence (whole entry): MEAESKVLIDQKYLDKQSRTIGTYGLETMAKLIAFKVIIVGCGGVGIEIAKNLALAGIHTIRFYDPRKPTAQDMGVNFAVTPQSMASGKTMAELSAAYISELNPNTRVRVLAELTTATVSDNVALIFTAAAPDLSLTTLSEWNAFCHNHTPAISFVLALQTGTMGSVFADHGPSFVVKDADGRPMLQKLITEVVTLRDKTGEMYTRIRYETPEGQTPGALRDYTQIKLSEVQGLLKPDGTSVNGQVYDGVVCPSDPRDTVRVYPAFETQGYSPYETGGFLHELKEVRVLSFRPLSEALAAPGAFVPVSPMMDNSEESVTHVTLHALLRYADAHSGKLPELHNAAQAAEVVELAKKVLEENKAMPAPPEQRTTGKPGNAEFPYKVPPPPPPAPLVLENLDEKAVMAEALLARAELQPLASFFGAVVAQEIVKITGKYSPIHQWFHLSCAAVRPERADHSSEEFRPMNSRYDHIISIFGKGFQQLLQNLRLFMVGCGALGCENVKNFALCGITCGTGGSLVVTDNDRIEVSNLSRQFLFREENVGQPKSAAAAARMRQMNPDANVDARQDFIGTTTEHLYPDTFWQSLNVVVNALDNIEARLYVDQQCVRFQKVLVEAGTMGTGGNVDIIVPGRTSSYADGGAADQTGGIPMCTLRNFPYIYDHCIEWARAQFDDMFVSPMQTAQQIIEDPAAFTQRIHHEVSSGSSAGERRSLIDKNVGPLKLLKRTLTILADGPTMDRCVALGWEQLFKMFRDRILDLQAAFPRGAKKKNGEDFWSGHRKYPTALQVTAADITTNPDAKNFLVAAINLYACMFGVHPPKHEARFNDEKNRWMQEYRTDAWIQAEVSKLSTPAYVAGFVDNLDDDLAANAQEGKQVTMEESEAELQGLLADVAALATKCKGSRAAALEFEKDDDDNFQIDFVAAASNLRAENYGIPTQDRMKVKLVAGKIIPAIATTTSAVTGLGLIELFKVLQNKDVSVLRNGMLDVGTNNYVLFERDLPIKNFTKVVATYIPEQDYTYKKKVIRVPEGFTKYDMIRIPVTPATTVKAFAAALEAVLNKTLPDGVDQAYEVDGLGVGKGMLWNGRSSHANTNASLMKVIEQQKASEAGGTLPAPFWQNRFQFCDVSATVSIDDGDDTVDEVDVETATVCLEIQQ

[3] = target: AMP-activated protein kinase, AMPK (Homo sapiens) (UniProt P54646+O43741+P54619+Q9UGJ0+Q9Y478+Q13131+Q9UGI9); assay: AMP-dependent Kinase enzyme assay. An in vitro enzyme assay that detects ADP turnover that is directly proportional to AMPK activity. This uses naive AMPK that is activated during the assay with MK-8722; format: functional; settings: 30 µM
[4] = target: Sialic acid-binding Ig-like lectin 9 (Homo sapiens) (UniProt Q9Y336); assay: Hs-Siglec9 ALPHAscreen SOP 20170721; settings: 10 µM
Sialic acid-binding Ig-like lectin 9 (Homo sapiens), sequence (Q9Y336 whole entry): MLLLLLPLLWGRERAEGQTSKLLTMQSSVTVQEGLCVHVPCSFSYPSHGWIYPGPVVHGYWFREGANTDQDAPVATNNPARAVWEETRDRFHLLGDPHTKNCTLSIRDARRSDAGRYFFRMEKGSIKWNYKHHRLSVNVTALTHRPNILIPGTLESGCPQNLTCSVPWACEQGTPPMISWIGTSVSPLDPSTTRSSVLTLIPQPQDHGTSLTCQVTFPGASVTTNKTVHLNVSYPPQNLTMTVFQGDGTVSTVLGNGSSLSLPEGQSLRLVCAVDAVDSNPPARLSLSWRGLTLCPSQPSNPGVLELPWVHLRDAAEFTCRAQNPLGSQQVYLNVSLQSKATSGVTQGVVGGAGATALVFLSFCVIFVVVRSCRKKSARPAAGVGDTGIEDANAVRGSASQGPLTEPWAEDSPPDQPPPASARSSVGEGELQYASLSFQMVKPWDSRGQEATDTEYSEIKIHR

Trypanosoma cruzi = assay: Trypanosoma cruzi phosphomannomutase and mannose-1-phosphate guanylyltransferase assay; format: functional; settings: 10 µM
[5] = target: T2, Arginase-2, mitochondrial (Homo sapiens) (UniProt P78540); assay: in vitro enzyme assay to detect the production of urea directly proportional to the activity of Arginase II; format: functional; settings: 33.3 µM; note: in the data most compounds retested in dose-response had high values
T2 sequence (whole entry): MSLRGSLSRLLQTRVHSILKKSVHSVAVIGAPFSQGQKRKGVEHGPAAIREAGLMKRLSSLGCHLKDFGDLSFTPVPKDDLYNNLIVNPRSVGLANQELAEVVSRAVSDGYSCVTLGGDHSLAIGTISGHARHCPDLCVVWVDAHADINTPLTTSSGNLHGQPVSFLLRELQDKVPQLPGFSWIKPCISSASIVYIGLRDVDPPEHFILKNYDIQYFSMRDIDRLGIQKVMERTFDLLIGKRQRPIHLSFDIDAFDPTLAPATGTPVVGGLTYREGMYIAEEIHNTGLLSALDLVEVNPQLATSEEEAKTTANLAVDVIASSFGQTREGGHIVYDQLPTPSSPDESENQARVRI

[6] = target: T3, Proteasome subunit beta (Trypanosoma cruzi) (UniProt O96673); assay: Trypanosoma cruzi proteasome chymotrypsin-like activity (TcProtChymo) assay.; note: in the data most compounds retested in dose-response had high values; format: functional; settings: 9.37 µM
T3 sequence (whole entry): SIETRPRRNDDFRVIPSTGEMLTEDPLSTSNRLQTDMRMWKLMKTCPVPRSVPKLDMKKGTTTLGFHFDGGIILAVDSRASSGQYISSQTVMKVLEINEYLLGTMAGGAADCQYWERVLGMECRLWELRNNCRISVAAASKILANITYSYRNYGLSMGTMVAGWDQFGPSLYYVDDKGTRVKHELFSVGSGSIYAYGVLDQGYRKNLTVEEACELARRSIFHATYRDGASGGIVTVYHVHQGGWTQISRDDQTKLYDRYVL

Homo sapiens = species on record: Homo sapiens; assay: To identify inhibition of the IFN signalling (Jak-Stat) pathway via expression of an eGFP reporter gene under the control of an IFN-stimulated response element (ISRE) containing MxA promoter.; format: functional; settings: 30 µM
[7] = target: T4, Tyrosyl-tRNA synthetase, putative (Trypanosoma cruzi (strain CL Brener)) (UniProt Q4DSP6); assay: Trypanosoma cruzi tyrosyl tRNA synthetase (TcYRS) _High Tyrosine SOP; format: functional; settings: 30 µM; note: in the data most compounds retested in dose-response had high values
T4 sequence (whole entry): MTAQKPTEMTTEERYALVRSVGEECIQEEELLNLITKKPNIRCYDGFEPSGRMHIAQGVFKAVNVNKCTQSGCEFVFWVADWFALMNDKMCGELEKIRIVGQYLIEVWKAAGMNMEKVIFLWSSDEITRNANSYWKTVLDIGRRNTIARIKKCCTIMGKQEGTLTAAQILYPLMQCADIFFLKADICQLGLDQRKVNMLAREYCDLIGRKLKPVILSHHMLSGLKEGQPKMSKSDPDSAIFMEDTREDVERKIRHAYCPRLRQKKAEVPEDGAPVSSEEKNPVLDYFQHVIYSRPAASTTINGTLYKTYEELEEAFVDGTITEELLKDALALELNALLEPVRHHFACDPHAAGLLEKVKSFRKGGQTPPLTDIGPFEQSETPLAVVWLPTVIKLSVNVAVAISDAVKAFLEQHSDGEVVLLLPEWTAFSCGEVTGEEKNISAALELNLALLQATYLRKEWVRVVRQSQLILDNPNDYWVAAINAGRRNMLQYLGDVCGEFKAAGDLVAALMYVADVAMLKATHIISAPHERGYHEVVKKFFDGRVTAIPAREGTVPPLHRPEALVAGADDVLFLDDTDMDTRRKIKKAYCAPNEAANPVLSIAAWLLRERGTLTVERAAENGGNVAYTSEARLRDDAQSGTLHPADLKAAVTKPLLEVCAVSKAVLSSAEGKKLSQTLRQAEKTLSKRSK

[8] = target: T4, Tyrosyl-tRNA synthetase, putative (Trypanosoma cruzi (strain CL Brener)); assay: Trypanosoma cruzi tyrosyl tRNA synthetase (TcYRS) SOP; format: functional; settings: 30 µM
[9] = target: Chromo domain-containing protein 1 (Saccharomyces cerevisiae (strain ATCC 204508 / S288c) (Baker's yeast)) (UniProt P32657); assay: ScCHD-1 Enzyme Inhibition Assay; format: functional; settings: 30 µM; note: in the data most compounds retested in dose-response had high values
Chromo domain-containing protein 1 (Saccharomyces cerevisiae (strain ATCC 204508 / S288c) (Baker's yeast)), sequence (P32657 whole entry, the tested form may be a part): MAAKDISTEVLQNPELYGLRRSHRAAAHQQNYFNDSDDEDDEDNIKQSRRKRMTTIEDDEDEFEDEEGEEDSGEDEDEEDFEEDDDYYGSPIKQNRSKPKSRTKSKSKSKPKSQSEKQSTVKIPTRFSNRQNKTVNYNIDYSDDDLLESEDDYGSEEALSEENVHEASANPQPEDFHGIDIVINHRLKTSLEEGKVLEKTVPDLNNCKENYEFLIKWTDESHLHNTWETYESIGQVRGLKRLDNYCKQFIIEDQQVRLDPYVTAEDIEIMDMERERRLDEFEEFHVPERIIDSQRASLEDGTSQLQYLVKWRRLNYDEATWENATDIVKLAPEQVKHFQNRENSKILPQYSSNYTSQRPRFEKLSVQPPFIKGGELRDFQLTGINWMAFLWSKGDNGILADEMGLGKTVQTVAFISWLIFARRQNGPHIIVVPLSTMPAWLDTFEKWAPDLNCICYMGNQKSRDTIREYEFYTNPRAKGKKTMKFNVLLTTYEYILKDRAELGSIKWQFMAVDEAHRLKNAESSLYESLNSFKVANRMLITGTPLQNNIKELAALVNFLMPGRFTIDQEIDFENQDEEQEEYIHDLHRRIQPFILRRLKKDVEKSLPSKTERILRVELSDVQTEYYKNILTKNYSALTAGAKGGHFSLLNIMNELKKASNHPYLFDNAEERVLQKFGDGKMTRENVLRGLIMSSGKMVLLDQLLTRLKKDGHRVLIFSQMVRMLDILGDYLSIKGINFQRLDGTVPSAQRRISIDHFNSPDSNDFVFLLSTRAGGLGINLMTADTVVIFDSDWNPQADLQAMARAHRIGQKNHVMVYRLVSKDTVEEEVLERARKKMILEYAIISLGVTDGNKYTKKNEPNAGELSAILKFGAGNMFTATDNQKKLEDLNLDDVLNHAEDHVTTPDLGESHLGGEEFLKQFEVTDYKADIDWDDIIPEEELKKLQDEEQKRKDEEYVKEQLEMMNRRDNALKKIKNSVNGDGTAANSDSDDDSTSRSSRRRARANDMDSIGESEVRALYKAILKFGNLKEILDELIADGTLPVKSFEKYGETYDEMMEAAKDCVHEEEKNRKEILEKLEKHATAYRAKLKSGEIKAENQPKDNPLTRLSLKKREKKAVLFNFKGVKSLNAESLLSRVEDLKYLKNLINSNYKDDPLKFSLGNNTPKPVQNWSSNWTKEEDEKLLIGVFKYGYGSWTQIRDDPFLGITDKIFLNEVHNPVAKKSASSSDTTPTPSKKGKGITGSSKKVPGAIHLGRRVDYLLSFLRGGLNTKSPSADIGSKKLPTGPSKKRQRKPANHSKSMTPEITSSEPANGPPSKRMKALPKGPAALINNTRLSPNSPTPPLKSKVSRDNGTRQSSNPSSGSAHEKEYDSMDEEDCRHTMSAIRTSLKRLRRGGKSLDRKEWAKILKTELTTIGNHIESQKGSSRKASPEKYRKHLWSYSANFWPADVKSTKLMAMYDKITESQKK

SMILES | Percent Effect [1] | Percent Effect [2] | Percent Effect [3] | Percent Effect [4] | Percent Effect (Trypanosoma cruzi) | Percent Effect [5] | Percent Effect [6] | Percent Effect (Homo sapiens) | Percent Effect [7] | Percent Effect [8] | Percent Effect [9]
CC(NC(N)=O)C(=O)N1CCCN(Cc2nccn2C(C)C)CC1 (configuration not stated) | -1.61% | 1.27% | 7.49% | 0.743% | -1.13% | -4.09% | 2.74% | -2.71% | 0% | 2.53% | -3.12%
CC1CCN(S(=O)(=O)NCCCn2cncn2)CC1 | -3.76% | 6.33% | 3.29% | 1.98% | 1.33% | 5.38% | 5.49% | 23.8% | 5.21% | 12.7% | -7.93%
COc1ccc(C)cc1NC(=O)Nc1cnc(N2CCN(C)CC2)nc1 | -1.71% | 7.79% | 2.48% | -0.124% | 5.42% | -12.3% | 8.18% | 36.4% | 6.35% | 11.5% | -11.3%
O=C(c1cccc(S(=O)(=O)NCCCc2ncc[nH]2)c1)N1CCOCC1 | -1.26% | 5.48% | -0.693% | -4.52% | -7.05% | 4.09% | 13.8% | 5.99% | 2.15% | 7.5% | -3.79%
CCc1cnc(CN(C)C2CCN(CCS(C)(=O)=O)C2)o1 (configuration not stated) | -1.6% | -1.39% | -3.86% | -4.8% | -5.54% | 2.21% | 3.51% | -7.25% | 0% | 2.56% | 0.436%
CCOc1ncccc1C(=O)N(C)Cc1ncc(C)c(OC)c1C | -0.0989% | 13% | 5.97% | -3.9% | -3.23% | 6.95% | 12.5% | 27.5% | 5.71% | 18.8% | -14.4%
CN(Cc1cnn(C)c1)C(=O)NC1CCN(Cc2ccccn2)CC1 | -4.71% | 15.6% | 2.19% | -0.77% | -8.99% | 0.356% | 4.22% | 15.9% | 3.88% | 7.32% | -3.83%
Cc1ccc(NC(=O)NC(C)c2nc[nH]n2)cc1 (configuration not stated) | -6.05% | -10.8% | -1.56% | -5.4% | -1.86% | -0.248% | 15.9% | -15.4% | 1.07% | 1.24% | -1.66%
Clc1ccccc1C1(c2ccnc(-c3ncccn3)n2)CCNCC1 | -3.79% | 7.79% | 1.81% | 8.56% | -3.64% | -2.76% | 7.49% | -17.8% | 6.45% | 18.5% | -0.785%
COCC1c2nnn(CC3CC3)c2CCN1C(=O)Cc1cccs1 (configuration not stated) | 1.82% | 2.7% | -8.03% | 6.62% | 4.59% | 13.7% | 17.2% | 7.37% | 4.3% | -58% | -3.81%
O=C(CCNC(=O)c1ccccc1N1CCOCC1)NC1CCCC1 | -4.31% | 16.4% | -6.31% | 6.63% | 4.76% | -0.798% | 13.1% | -7.41% | 8.33% | 21% | -9.11%
CN(C)C(=O)N1C[C@H](Oc2ccccn2)[C@H]2OCCC[C@H]21 | 0.276% | 0% | 4.78% | 2.55% | -2.27% | 0.645% | 3.65% | -2.96% | 3.17% | 3.85% | -3.5%
CCSCCC(=O)Nc1ncn(Cc2cccnc2)n1 | -2.86% | 5.33% | -3.63% | 8.4% | -5.16% | 3.65% | 17.8% | 9.04% | 4.92% | 13.6% | -5.58%
O=C(NCc1cccs1)C1CN(C(=O)c2cccs2)CC12CCOCC2 (configuration not stated) | -3.46% | 8% | 5.07% | 1.33% | 0.193% | -43.5% | 14.4% | -4.96% | 2.08% | -312% | -2.49%
Cc1csc(CNC(=O)NCCc2ccc3c(c2)OCCO3)n1 | -5.64% | 13% | -2.69% | -16.2% | 7.93% | -3.58% | 13.5% | 8.98% | 4.76% | 23.5% | -17.6%
CC(=O)c1ccc(OCC(=O)NC(C)CCc2ccco2)cc1 (configuration not stated) | -0.558% | 5.41% | 7.91% | -3.5% | -7.34% | 1.91% | 19.8% | 6.38% | 3.7% | 2.44% | -1.85%
C[C@H]1C[C@@H]2CCN(C(=O)c3cccn3C)C[C@H]2O1 | -0.284% | 10.8% | 2.27% | -5.58% | -8.89% | 6.69% | 17.5% | 3.63% | -1.08% | 5.13% | -0.358%
Cc1nc(CN(C)C2CCCN(c3cccnn3)C2)no1 (configuration not stated) | -0.0171% | 20.8% | -7.88% | 0.261% | -3.18% | 5.34% | 9.29% | 37.1% | 4.85% | 0% | -5.56%
Cc1ccc(N2CC[C@H]3OCC[C@@]3(C(=O)NC(C)C)C2)nn1 | -2.37% | 2.7% | -2.16% | 0.317% | 2.15% | 16.7% | 6.85% | 4.31% | 6.93% | 18.3% | -5.52%
CN(Cc1cnn(C)c1)C(=O)NC1CCN(c2ncccn2)CC1 | -7.21% | 13% | 1.2% | -4.13% | -10.7% | -0.356% | 6.25% | 25.2% | 1.94% | 2.44% | -8.45%
CC(NC(=O)NCC1(c2ccc(F)cc2)CCC1)c1nncn1C (configuration not stated) | -5.85% | 15.8% | 2.85% | 8.69% | -3.83% | 0% | 2.62% | 7.23% | 6.4% | 23.5% | 2.89%
CCOC(=O)c1sc2ccsc2c1CNC(=O)CC | -4.75% | 16.2% | -8.58% | 18.5% | 7.15% | -0.185% | 1.44% | 19% | 4.95% | 13.4% | 38.4%
